Source: PubChem BioAssay (NCATS)
Inconclusive results are not listed. The source made the active and inactive calls. The call rests on the fitted dose curve; in most records, active means well fitted cell-killing curve with a large enough effect; inconclusive means small, poorly fitted or top-dose-only effect; inactive means flat fitted curve, though single readings scatter.

Experiment: Cell Viability - LYMP2-010 (AID 981); further: nearly all actives have a fitted effect of over 55% in size
Settings: LYMP2-010 lymphoblastoid cell viability, qHTS; series mostly up to 92.2 µM
Procedure, shortened: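 Luminescent ATP signal (CellTiter-Glo) served as the viability read-out. Cells of the human lymphoblastoid line were treated with compound over a concentration range for 24 hours at 37 C, and AC50 values came from Hill-equation modeling.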

SMILES	outcome
COc1ccc(C(=O)c2ccccc2)c(O)c1	inactive
COc1ccc(C(Cl)=C(c2ccc(OC)cc2)c2ccc(OC)cc2)cc1	inactive
NC(=O)c1ccccc1O	inactive
CCCCC(CC)COC(=O)c1ccc(N(C)C)cc1 (configuration not stated)	inactive
CCOc1ccccc1C(N)=O	inactive
O=C(O)c1ccc(S(=O)(=O)N(Cl)Cl)cc1	inactive
CCCN(CCC)S(=O)(=O)c1ccc(C(=O)O)cc1	inactive
OC[C@H]1O[C@@H]2O[C@H]3[C@H](O)[C@@H](O)[C@@H](O[C@H]4[C@H](O)[C@@H](O)[C@@H](O[C@H]5[C@H](O)[C@@H](O)[C@@H](O[C@H]6[C@H](O)[C@@H](O)[C@@H](O[C@H]7[C@H](O)[C@@H](O)[C@@H](O[C@H]8[C@H](O)[C@@H](O)[C@@H](O[C@H]1[C@H](O)[C@H]2O)O[C@@H]8CO)O[C@@H]7CO)O[C@@H]6CO)O[C@@H]5CO)O[C@@H]4CO)O[C@@H]3CO	inactive
NCCNc1cccc2ccccc12	inactive
C=C[C@H]1CN2CC[C@H]1C[C@@H]2[C@@H](O)c1ccnc2ccc(OC)cc12	inactive
COc1cc([C@H]2Oc3cc([C@H]4Oc5cc(O)cc(O)c5C(=O)[C@@H]4O)ccc3O[C@@H]2CO)ccc1O	inactive
C/C=C/c1ccc(O)c(OC)c1	inactive
CCOc1ccc(NC(C)=O)cc1	inactive

Experiment: Cell Viability - LYMP2-012 (AID 982);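 further: cellular ATP by luciferase luminescence where a drop means cytotoxicity; cells exposed to compound for one day before reading; nearly all actives have a fitted effect of over 55% in size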
Settings: LYMP2-012 lymphoblastoid cell viability qHTS; series mostly up to 92.2 µM

SMILES	outcome
COc1ccc(C(=O)c2ccccc2)c(O)c1	inactive
COc1ccc(C(Cl)=C(c2ccc(OC)cc2)c2ccc(OC)cc2)cc1	inactive
NC(=O)c1ccccc1O	inactive
CCCCC(CC)COC(=O)c1ccc(N(C)C)cc1 (configuration not stated)	inactive
CCOc1ccccc1C(N)=O	inactive
O=C(O)c1ccc(S(=O)(=O)N(Cl)Cl)cc1	inactive
CCCN(CCC)S(=O)(=O)c1ccc(C(=O)O)cc1	inactive
OC[C@H]1O[C@@H]2O[C@H]3[C@H](O)[C@@H](O)[C@@H](O[C@H]4[C@H](O)[C@@H](O)[C@@H](O[C@H]5[C@H](O)[C@@H](O)[C@@H](O[C@H]6[C@H](O)[C@@H](O)[C@@H](O[C@H]7[C@H](O)[C@@H](O)[C@@H](O[C@H]8[C@H](O)[C@@H](O)[C@@H](O[C@H]1[C@H](O)[C@H]2O)O[C@@H]8CO)O[C@@H]7CO)O[C@@H]6CO)O[C@@H]5CO)O[C@@H]4CO)O[C@@H]3CO	inactive
NCCNc1cccc2ccccc12	inactive
C=C[C@H]1CN2CC[C@H]1C[C@@H]2[C@@H](O)c1ccnc2ccc(OC)cc12	inactive
COc1cc([C@H]2Oc3cc([C@H]4Oc5cc(O)cc(O)c5C(=O)[C@@H]4O)ccc3O[C@@H]2CO)ccc1O	inactive
C/C=C/c1ccc(O)c(OC)c1	inactive
CCOc1ccc(NC(C)=O)cc1	inactive

Experiment: Cell Viability - LYMP2-014 (AID 983);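 further: cells exposed to compound for 24 h at 37 °C; nearly all actives have a fitted effect of over 50% in size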
Settings: LYMP2-014 lymphoblastoid cells, viability qHTS; series mostly up to 92.2 µM
Procedure, shortened: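 Luminescent ATP signal (CellTiter-Glo, 30 min at room temperature) serves as the viability read-out after 24 hr compound exposure at 37 C. Cells were seeded at 2500 per well and settled 5 hr beforehand.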

SMILES	outcome
COc1ccc(C(=O)c2ccccc2)c(O)c1	inactive
COc1ccc(C(Cl)=C(c2ccc(OC)cc2)c2ccc(OC)cc2)cc1	inactive
NC(=O)c1ccccc1O	inactive
CCCCC(CC)COC(=O)c1ccc(N(C)C)cc1 (configuration not stated)	inactive
CCOc1ccccc1C(N)=O	inactive
O=C(O)c1ccc(S(=O)(=O)N(Cl)Cl)cc1	inactive
CCCN(CCC)S(=O)(=O)c1ccc(C(=O)O)cc1	inactive
OC[C@H]1O[C@@H]2O[C@H]3[C@H](O)[C@@H](O)[C@@H](O[C@H]4[C@H](O)[C@@H](O)[C@@H](O[C@H]5[C@H](O)[C@@H](O)[C@@H](O[C@H]6[C@H](O)[C@@H](O)[C@@H](O[C@H]7[C@H](O)[C@@H](O)[C@@H](O[C@H]8[C@H](O)[C@@H](O)[C@@H](O[C@H]1[C@H](O)[C@H]2O)O[C@@H]8CO)O[C@@H]7CO)O[C@@H]6CO)O[C@@H]5CO)O[C@@H]4CO)O[C@@H]3CO	inactive
NCCNc1cccc2ccccc12	inactive
C=C[C@H]1CN2CC[C@H]1C[C@@H]2[C@@H](O)c1ccnc2ccc(OC)cc12	inactive
COc1cc([C@H]2Oc3cc([C@H]4Oc5cc(O)cc(O)c5C(=O)[C@@H]4O)ccc3O[C@@H]2CO)ccc1O	inactive
C/C=C/c1ccc(O)c(OC)c1	inactive
CCOc1ccc(NC(C)=O)cc1	inactive

Experiment: Cell Viability - LYMP2-016 (AID 984); further: nearly all actives have a fitted effect of over 55% in size
Settings: LYMP2-016 lymphoblastoid cell viability, qHTS; series mostly up to 92.2 µM
Procedure, shortened: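 Concentration-dependent ATP depletion measured in LYMP2-016 lymphoblastoid cells, 24 h, 37 C; luciferase-based luminescent detection; Hill-equation AC50.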

SMILES	outcome
COc1ccc(C(=O)c2ccccc2)c(O)c1	inactive
COc1ccc(C(Cl)=C(c2ccc(OC)cc2)c2ccc(OC)cc2)cc1	inactive
NC(=O)c1ccccc1O	inactive
CCCCC(CC)COC(=O)c1ccc(N(C)C)cc1 (configuration not stated)	inactive
CCOc1ccccc1C(N)=O	inactive
O=C(O)c1ccc(S(=O)(=O)N(Cl)Cl)cc1	inactive
CCCN(CCC)S(=O)(=O)c1ccc(C(=O)O)cc1	inactive
OC[C@H]1O[C@@H]2O[C@H]3[C@H](O)[C@@H](O)[C@@H](O[C@H]4[C@H](O)[C@@H](O)[C@@H](O[C@H]5[C@H](O)[C@@H](O)[C@@H](O[C@H]6[C@H](O)[C@@H](O)[C@@H](O[C@H]7[C@H](O)[C@@H](O)[C@@H](O[C@H]8[C@H](O)[C@@H](O)[C@@H](O[C@H]1[C@H](O)[C@H]2O)O[C@@H]8CO)O[C@@H]7CO)O[C@@H]6CO)O[C@@H]5CO)O[C@@H]4CO)O[C@@H]3CO	inactive
NCCNc1cccc2ccccc12	inactive
C=C[C@H]1CN2CC[C@H]1C[C@@H]2[C@@H](O)c1ccnc2ccc(OC)cc12	inactive
COc1cc([C@H]2Oc3cc([C@H]4Oc5cc(O)cc(O)c5C(=O)[C@@H]4O)ccc3O[C@@H]2CO)ccc1O	inactive
C/C=C/c1ccc(O)c(OC)c1	inactive
CCOc1ccc(NC(C)=O)cc1	inactive
